Article PMC5540273 (PLoS ONE, 2017)

What was measured:
Conditions in all cases: concentration: 1 μM, replicates: in singlicate; n = 1
PLK2 = tested on: PLK2
PLK3 = tested on: PLK3
PLK4 = tested on: PLK4
PRKCD = tested on: PRKCD
PRKCE = tested on: PRKCE
PRKCH = tested on: PRKCH
PRKCI = tested on: PRKCI
PRKCQ = tested on: PRKCQ
PRKD1 = tested on: PRKD1
PRKD2 = tested on: PRKD2
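Note: KINOMEscan kinase panel screen.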

SMILES | %Inh (PLK2) [%] | %Inh (PLK3) [%] | %Inh (PLK4) [%] | %Inh (PRKCD) [%] | %Inh (PRKCE) [%] | %Inh (PRKCH) [%] | %Inh (PRKCI) [%] | %Inh (PRKCQ) [%] | %Inh (PRKD1) [%] | %Inh (PRKD2) [%]
CCc1ccc(-c2ccc3c(c2)-c2c(cnn2C)S(=O)(=O)N3C)cc1 | 4 | 2 | 14 | 0 | 17 | 0 | 2 | 23 | 0 | 14
Cl.Cl.NCC(C(=O)Nc1cc(Br)c(-c2ccnc3[nH]ccc23)s1)c1ccccc1 (centres unmarked) [GSK1269851] | 16 | 2 | 0 | 70 | 58 | 63 | 26 | 73 | 0 | 0
CCS(=O)(=O)c1ccc(OC)c(Nc2nccc(-c3c(-c4cccc(NC(=O)c5c(F)cccc5F)c4)nn4ncccc34)n2)c1 [GSK326180] | 0 | 5 | 16 | 0 | 12 | 18 | 16 | 27 | 0 | 9
COC(=O)Nc1nc2cc(Oc3ccc(NC(=O)Nc4cc(C(F)(F)F)ccc4F)cn3)ccc2[nH]1.Cl.Cl [GW681170] | 0 | 0 | 55 | 0 | 12 | 14 | 26 | 0 | 0 | 9
Cc1ccc(C(=O)Nc2ccc(Nc3ccnc4cc(-c5nccs5)ccc34)cc2O)cc1.Cl [GW494702] | 0 | 0 | 98.4 | 0 | 16 | 5 | 2 | 13 | 0 | 2
CN(C)Cc1ccc(-c2ccc3c(Nc4ccc(Oc5ccccn5)cc4)ccnc3c2)o1 [GW567148] | 0 | 0 | 37 | 0 | 0 | 7 | 0 | 0 | 0 | 4
COc1cccc(C2=C(Nc3ccc(Cl)c(C(=O)O)c3)C(=O)NC2=O)c1 [SB-390769] | 100 | 100 | 1 | 0 | 32 | 25 | 21 | 0 | 0 | 6
c1ccc(-c2cnc3nccnn23)cc1 [AH20685] | 0 | 0 | 0 | 0 | 0 | 4 | 3 | 0 | 0 | 0
COc1ccc(Nc2nccc(NCCNC(=O)c3cc4ccccc4s3)n2)cc1 [GSK1379896] | 0 | 0 | 0 | 0 | 2 | 0 | 25 | 9 | 0 | 0
FC(F)(F)c1ccc(/C=C/c2cncnc2Nc2ccc3[nH]c(Cc4ccccc4)nc3c2)cc1 [GW709199] | 0 | 0 | 0 | 25 | 0 | 0 | 55 | 0 | 0 | 3
Cc1ccc(C)c(NC(=O)NC2CCN(c3ccnc(Nc4ccc(F)cc4)n3)C2)c1 (centres unmarked) [GSK1379720] | 0 | 0 | 0 | 0 | 15 | 0 | 13 | 0 | 0 | 0
Cn1cc(-c2ccc3c(c2)CCN3C(=O)Cc2cccc(Cl)c2)c2c(N)ncnc21 [GSK2606590] | 0 | 0 | 6 | 15 | 0 | 27 | 0 | 10 | 0 | 0
Oc1cc(Nc2ccnc3cc(I)ccc23)ccc1F [GW552771] | 0 | 0 | 0 | 0 | 3 | 13 | 30 | 0 | 45 | 30
C[C@@H](Oc1cc(-n2cnc3cc(-c4ccnc(NCCS(C)(=O)=O)c4)ccc32)sc1C(N)=O)c1ccccc1Cl [GSK907232] | 99.2 | 99.4 | 32 | 11 | 3 | 0 | 9 | 31 | 0 | 0
COc1cc(Nc2nccc(-c3c(-c4cccc(NC(=O)c5c(F)cccc5F)c4)nn4ccccc34)n2)cc(OC)c1OC [GSK323521] | 0 | 0 | 6 | 31 | 17 | 22 | 27 | 15 | 8 | 7
CN1CCN(CCCNc2nccc(-c3c(-c4ccc(F)cc4)nn4cc(C(F)(F)F)ccc34)n2)CC1 [GW621581] | 0 | 0 | 12 | 7 | 0 | 20 | 19 | 7 | 47 | 34

SMILES | %Inh (PLK2) [%] | %Inh (PLK3) [%] | %Inh (PLK4) [%] | %Inh (PRKCD) [%] | %Inh (PRKCE) [%] | %Inh (PRKCH) [%] | %Inh (PRKCI) [%] | %Inh (PRKCQ) [%] | %Inh (PRKD1) [%] | %Inh (PRKD2) [%]
COc1ccc(-c2coc3ccc(-c4nnc(SCc5ccc(OC)c(C(F)(F)F)c5)o4)cc23)cc1 | 15 | 14 | 8 | 9 | 0 | 0 | 0 | 0 | 0 | 0
O=C(O)C(F)(F)F.O=C(O)C(F)(F)F.O=c1[nH]ccc2nc(N[C@@H]3CCCNC3)nc(Nc3ccc(S(=O)(=O)N4CCOCC4)cc3)c12 [GSK2177277] | 10 | 0 | 98.7 | 99.8 | 99.9 | 99 | 95.3 | 99.2 | 94.8 | 99.1
Cc1ccc(C(=O)N2CC[C@@H](O)C2)cc1-n1c(C)cc(OCc2ccc(F)cc2F)c(Br)c1=O | 0 | 0 | 0 | 0 | 0 | 0 | 2 | 0 | 0 | 0
CCn1c(-c2nonc2N)nc2c(C#CC(C)(C)O)nc(OC[C@H](N)c3ccccc3)cc21 [GSK943949] | 0 | 0 | 19 | 96.2 | 75 | 97.9 | 20 | 82 | 7 | 17
CSc1cccc2c(-c3ccncn3)c(-c3ccc(F)cc3)nn12 [GW514786] | 40 | 0 | 2 | 0 | 11 | 6 | 5 | 19 | 0 | 2
COc1cc(Nc2nccc(-c3c(-c4cccc(NC(=O)c5c(F)cccc5F)c4)nn4ncccc34)n2)cc(OC)c1OC [GSK327238] | 68 | 92.7 | 44 | 79 | 14 | 67 | 9 | 90.2 | 6 | 14
Cc1cccc(NC(=O)Nc2ccc(Oc3ncnc4ccn(C)c34)cc2)c1 | 0 | 3 | 0 | 0 | 7 | 0 | 0 | 0 | 0 | 0
COc1cc(Nc2nccc(N3CCC(NC(=O)Nc4cccc(C(C)=O)c4)C3)n2)cc(OC)c1OC (centres unmarked) [GSK1379753] | 0 | 0 | 54 | 5 | 0 | 0 | 25 | 0 | 0 | 0
O=C(Nc1ccccc1F)NC1CCN(c2ccnc(Nc3ccc(F)cc3)n2)CC1 [GSK1379800] | 0 | 0 | 0 | 0 | 2 | 0 | 18 | 0 | 0 | 2
COc1cc(Nc2ncc3c(C)nc(-c4cc5ccccc5[nH]4)n3n2)cc(OC)c1OC [GW869516] | 23 | 24 | 0 | 43 | 0 | 0 | 45 | 0 | 0 | 0
Cn1cc(-c2[nH]c3cc(NC(=O)[C@H](N)C4CCCCC4)cc4c3c2C=NNC4=O)cn1 | 68 | 36 | 99.9 | 45 | 79 | 53 | 59 | 78 | 0 | 0
COc1cccc(NC(=O)NC2CCN(c3ccnc(Nc4cc(OC)c(OC)c(OC)c4)n3)C2)c1 (centres unmarked) [GSK1379763] | 0 | 12 | 48 | 0 | 14 | 0 | 0 | 0 | 0 | 0
Nc1n[nH]c2cnc(-c3ccccc3)cc12 [SB-642124] | 49 | 43 | 1 | 17 | 24 | 38 | 4 | 45 | 5 | 4
Cl.c1ccc(-c2ccc3c(Nc4ccc5[nH]ncc5c4)ccnc3c2)nc1 [GW440137] | 0 | 0 | 7 | 4 | 5 | 0 | 17 | 0 | 3 | 12
CC(C)(C)c1ccc2nccc(Nc3cccc(O)c3)c2c1 [GW856795] | 0 | 0 | 7 | 0 | 22 | 0 | 0 | 0 | 9 | 6
COc1ccc(CNC(=O)NC2CCN(c3ccnc(Nc4ccc(F)cc4)n3)CC2)cc1 [GSK1379788] | 0 | 0 | 0 | 0 | 0 | 0 | 0 | 0 | 5 | 6
